Consider 76 compounds from the antibiotic and cytotoxicity screens of Wong et al. (2023).

Molecules are shown by their SMILES. Out of some 39,000 compounds screened, about 1,500 (3.8%) were called active. The full list was thinned out, with actives kept by preference.

This experiment concerns HSkMC (human skeletal muscle cells). The experiment can be described thus: cytotoxicity call (relative viability < 0.9). The following applies: 10 µM.
With `COc1ccc(CN(C)C[C@H]2Oc3c(NS(=O)(=O)c4cn(C)cn4)cccc3C(=O)N([C@H](C)CO)C[C@H]2C)cc1`, the cytotoxicity call was “inactive”.

For the compound `COCC(=O)Nc1ccc2c(c1)C(=O)N(C)[C@@H]1CC[C@@H](CC(=O)NCc3ccc(OC)cc3)O[C@@H]1CO2`, the cytotoxicity call is “inactive”.

As for `C=CCC[C@@H](Cc1ccc(F)cc1)C(=O)OC[C@H](Cc1c[nH]c2ccccc12)NC(=O)[C@H](CC=C)CC(=O)N(CCO)Cc1ccccc1`, the cytotoxicity call was “inactive”.

Take `O=C(N[C@@H]1CC[C@@H](CC(=O)N2CCOCC2)O[C@H]1CO)c1ccccn1`: the cytotoxicity call was “inactive”.

Consider `O=C(C[C@@H]1CC[C@H]2[C@@H](COC[C@H](O)CN2C(=O)Nc2cc(Cl)cc(Cl)c2)O1)N1CCOCC1`, for which the cytotoxicity call was “inactive”.

For the compound `O=C(C[C@@H]1C[C@H]2c3cc(NC(=O)C4CCOCC4)ccc3O[C@H]2[C@H](CO)O1)NCc1ccc2c(c1)OCO2`, the cytotoxicity call was “inactive”.

`C[C@H]1CN([C@@H](C)CO)C(=O)c2cccc(NC(=O)c3ccc(-c4nccs4)cc3)c2O[C@@H]1CN(C)Cc1ccc(C(F)(F)F)cc1`: the cytotoxicity call was “active”.

Regarding `Cc1noc(C)c1S(=O)(=O)N(C)C[C@H]1Oc2ccc(NC(=O)Cc3cn(C)c4ccccc34)cc2CC(=O)N([C@H](C)CO)C[C@H]1C`, the cytotoxicity call is “inactive”.

Regarding `CC(C)NC(=O)Nc1ccc2c(c1)CC(=O)N([C@H](C)CO)C[C@@H](C)[C@@H](CN(C)Cc1ccc(Oc3ccccc3)cc1)O2`, the cytotoxicity call is “active”.

In the case of `COC1=C2C[C@@H](C)C[C@H](OC)[C@H](O)[C@@H](C)/C=C(\C)[C@H](OC(N)=O)[C@@H](OC)/C=C\C=C(/C)C(=O)NC(=CC1=O)C2=O`, the cytotoxicity call was “inactive”.

With `C[C@H](CO)N1C[C@H](C)[C@@H](CN(C)CC2CCCCC2)OCCCC[C@H](C)Oc2ccc(NC(=O)Nc3ccc(C(F)(F)F)cc3)cc2C1=O`, the cytotoxicity call is “active”.

On to `C[C@H](CO)N1C[C@H](C)[C@H](CN(C)C(=O)Nc2ccc(F)cc2)Oc2ccc(NC(=O)C3CC3)cc2CC1=O`, for which the cytotoxicity call was “inactive”.

Consider `Cc1noc(C)c1NC(=O)Nc1cccc2c1O[C@@H](CN(C)S(C)(=O)=O)[C@H](C)CN([C@@H](C)CO)C2=O`, for which the cytotoxicity call is “inactive”.

Turning to `O=C(Nc1ccc(C(F)(F)F)cc1)Nc1cccc(Cl)c1`, the cytotoxicity call was “active”.

For `COc1cc(Nc2c(C#N)cnc3cc(OCCCN4CCN(C)CC4)c(OC)cc23)c(Cl)cc1Cl`, the cytotoxicity call is “inactive”.

Regarding `COc1ccc2c3c([nH]c2c1)[C@@H](CO)N(C[C@]13CN(Cc2cc(on2)-c2ccccc2)C1)C(=O)Nc1ccc(cc1)F`, the cytotoxicity call is “inactive”.

Take `C[C@H]1CN([C@@H](C)CO)C(=O)Cc2cc(NC(=O)Nc3ccc4c(c3)OCO4)ccc2O[C@@H]1CN(C)Cc1ccc(C(F)(F)F)cc1`: the cytotoxicity call was “inactive”.

Regarding `C[C@H](CO)N1C[C@H](C)[C@@H](CN(C)Cc2ccc(Cl)c(Cl)c2)Oc2ccc(NS(=O)(=O)c3ccccc3)cc2CC1=O`, the cytotoxicity call is “inactive”.

`O=c1[nH]cc(/N=C/c2ccncc2)c(=O)[nH]1`: the cytotoxicity call was “inactive”.

Take `O=C1CN(S(=O)(=O)Cc2ccccc2)C[C@@H]2[C@@H](c3ccc(C#Cc4cccc(F)c4)cc3)[C@H](CO)N12`: the cytotoxicity call was “active”.

In the case of `O=C1OCc2cc(-n3cnnn3)ccc21`, the cytotoxicity call was “inactive”.

`C[C@@H]1CN([C@@H](C)CO)C(=O)c2cc(NC(=O)NC3CCCCC3)ccc2O[C@H]1CN(C)Cc1ccc(Oc2ccccc2)cc1`: the cytotoxicity call is “active”.

Turning to `C[C@H](CO)N1C[C@H](C)[C@@H](CN(C)C(=O)C2CCCCC2)Oc2cc(-c3cncnc3)ccc2S1(=O)=O`, the cytotoxicity call was “inactive”.

Regarding `C[C@@H]1CCCCO[C@H](CN(C)Cc2ccc3c(c2)OCO3)[C@@H](C)CN([C@@H](C)CO)C(=O)c2cc(NC(=O)Nc3ccc(C(F)(F)F)cc3)ccc2O1`, the cytotoxicity call is “active”.

For `Cc1cnc2c(c1NCCN(C)C)c(=O)n(C)c(=O)n2C`, the cytotoxicity call is “inactive”.

In the case of `C=CCC[C@H](Cc1ccc(F)cc1)C(=O)OC[C@H](Cc1c[nH]c2ccccc12)NC(=O)[C@H](CC=C)CC(=O)N[C@@H](CO)Cc1ccccc1`, the cytotoxicity call was “inactive”.

As to `C[C@@H]1CN([C@H](C)CO)C(=O)c2cccc(NC(=O)Nc3cccc4ccccc34)c2O[C@@H]1CN(C)C(=O)Nc1ccccc1`, the cytotoxicity call was “inactive”.

For `CCCCc1nc(-c2ccc(OCCCN(CC)CC)cc2)cn1-c1ccc(Oc2ccc(Cl)cc2)cc1`, the cytotoxicity call was “active”.

Consider `C[C@@H]1CN([C@H](C)CO)C(=O)c2cc(NS(=O)(=O)c3cccs3)ccc2O[C@@H]1CN(C)S(=O)(=O)c1ccc(F)cc1`, for which the cytotoxicity call is “inactive”.

With `C=CCN1C(=O)[C@@]2(O[C@@H](CCn3cc([C@H](O)c4ccccc4)nn3)[C@H]([Si](C)(C)c3ccc(OC)cc3)[C@H]2C)c2cc(N3C(=O)c4cccc5cccc3c45)ccc21`, the cytotoxicity call is “inactive”.

Take `CC(C)NC(=O)N(C)C[C@@H]1OCCCC[C@H](C)Oc2ccc(NC(=O)Nc3ccc(F)cc3)cc2C(=O)N([C@H](C)CO)C[C@@H]1C`: the cytotoxicity call is “inactive”.

Take `COc1ccccc1C#Cc1ccc2c(c1)O[C@H](CN(C)Cc1cncnc1)[C@@H](C)CN([C@@H](C)CO)S2(=O)=O`: the cytotoxicity call is “inactive”.

As to `C[C@H](CO)N1C[C@H](C)[C@@H](CN(C)Cc2ccncc2)OCCCC[C@H](C)Oc2ccc(NC(=O)Nc3ccc(C(F)(F)F)cc3)cc2C1=O`, the cytotoxicity call was “inactive”.

For `C[C@@H]1CN([C@@H](C)CO)C(=O)c2cccc(NC(=O)Nc3ccc(C(F)(F)F)cc3)c2O[C@H]1CN(C)C(=O)Nc1cccc2ccccc12`, the cytotoxicity call is “inactive”.

As to `COc1ccc(NC(=O)Nc2ccc3c(c2)C(=O)N([C@@H](C)CO)C[C@@H](C)[C@@H](CN(C)Cc2ccccc2)OCCCC[C@@H](C)O3)cc1`, the cytotoxicity call is “inactive”.

Regarding `C[C@H](CO)N1C[C@H](C)[C@H](CN(C)Cc2ccc(C(F)(F)F)cc2)OCCCC[C@H](C)Oc2ccc(NS(=O)(=O)c3ccc(Cl)cc3)cc2C1=O`, the cytotoxicity call was “active”.

For the compound `Cc1ccc2sc(C(=O)O)cc2c1`, the cytotoxicity call was “inactive”.

Turning to `Nc1nc(F)nc2c1ncn2[C@@H]1O[C@H](CO)[C@@H](O)[C@H]1O`, the cytotoxicity call is “active”.

Turning to `O=C(CN1CCOCC1)NCC[C@H]1CC[C@@H](NC(=O)Nc2ccccc2)[C@H](CO)O1`, the cytotoxicity call is “inactive”.

For `C[C@@H]1CN([C@H](C)CO)C(=O)c2cc(NC(=O)Cc3ccccc3)ccc2O[C@@H](C)CCCCO[C@@H]1CN(C)S(=O)(=O)c1cccs1`, the cytotoxicity call is “inactive”.

Regarding `CN1CCN(C(=O)C[C@H]2CC[C@H](NC(=O)c3ccc4c(c3)OCO4)[C@H](CO)O2)CC1`, the cytotoxicity call is “inactive”.

As for `Cn1c(N)c(C(=O)c2ccco2)c(=O)n(C)c1=O`, the cytotoxicity call is “inactive”.

With `COc1cc2ncnc(Nc3ccc(F)c(Cl)c3)c2cc1OCCCN1CCOCC1`, the cytotoxicity call was “inactive”.

For `O=C(O)c1ccc(O)c(O)c1`, the cytotoxicity call was “inactive”.

Regarding `Cc1noc(C)c1NC(=O)Nc1ccc2c(c1)C(=O)N([C@H](C)CO)C[C@H](C)[C@H](CN(C)Cc1ccc3c(c1)OCO3)OCCCC[C@H](C)O2`, the cytotoxicity call was “inactive”.

Take `C[C@@H]1O[C@H](O[C@H]2[C@H](OC(=O)[C@]34CCC(C)(C)C[C@@H]3C3=CC[C@@H]5[C@@]6(C)CC[C@H](O[C@@H]7O[C@@H](C)[C@H](O[C@@H]8OC[C@@H](O)[C@H](O)[C@H]8O)[C@@H](O)[C@H]7O)C(C)(C)[C@@H]6CC[C@@]5(C)[C@]3(C)C[C@@H]4O)OC[C@H](O)[C@H]2O)[C@H](O)[C@H](O)[C@H]1O[C@@H]1O[C@H](CO)[C@@H](O)[C@H](O)[C@H]1O`: the cytotoxicity call was “inactive”.

Turning to `Cn1nc(CN2CCCC2=O)c2c1CN(C(=O)CO)C2`, the cytotoxicity call was “inactive”.

On to `C[C@H]1CN([C@@H](C)CO)C(=O)c2cc(NC(=O)Nc3ccc(F)cc3)ccc2O[C@@H]1CN(C)C(=O)Nc1ccc(C(F)(F)F)cc1`, for which the cytotoxicity call was “inactive”.

For the compound `C[C@H](CO)N1C[C@H](C)[C@H](CN(C)S(=O)(=O)c2ccc(C(F)(F)F)cc2)OCc2ccccc2-c2c(n(C)c3ccccc23)C1=O`, the cytotoxicity call was “inactive”.

As to `CCCC#Cc1cnc2c(c1)C(=O)N([C@H](C)CO)C[C@H](C)[C@H](CN(C)S(=O)(=O)c1cn(C)cn1)O2`, the cytotoxicity call was “inactive”.

For `C[C@@H]1CN([C@H](C)CO)C(=O)c2cc(NC(=O)CCCN(C)C)ccc2O[C@H]1CN(C)S(=O)(=O)c1ccccc1`, the cytotoxicity call is “inactive”.

`C[C@H]1CN([C@@H](C)CO)C(=O)c2cccc(NC(=O)Nc3cccc4ccccc34)c2O[C@H]1CN(C)Cc1ccc(Cl)c(Cl)c1`: the cytotoxicity call is “inactive”.

With `C[C@@H]1CN([C@@H](C)CO)C(=O)c2cc(NC(=O)Nc3ccc(C(F)(F)F)cc3)ccc2O[C@@H](C)CCCCO[C@@H]1CN(C)Cc1ccc(C(F)(F)F)cc1`, the cytotoxicity call was “inactive”.

As to `O=C(Cn1ccc([N+](=O)[O-])n1)n1cccn1`, the cytotoxicity call was “inactive”.

Take `COc1ccc(NC(=O)Nc2ccc3c(c2)C(=O)N([C@@H](C)CO)C[C@H](C)[C@@H](CN(C)Cc2ccc(C(F)(F)F)cc2)OCCCC[C@@H](C)O3)cc1`: the cytotoxicity call was “inactive”.

With `C[C@H]1CN([C@@H](C)CO)C(=O)c2cccc(NC(=O)Nc3ccccc3)c2O[C@@H]1CN(C)Cc1ccc(Cl)c(Cl)c1`, the cytotoxicity call is “active”.

With `O=C(C[C@H]1C[C@@H]2c3cc(NC(=O)c4ccc5c(c4)OCO5)ccc3O[C@@H]2[C@@H](CO)O1)NCc1ccc(Oc2ccccc2)cc1`, the cytotoxicity call was “inactive”.

On to `COc1ccc(CN(C)C[C@H]2OCCCC[C@@H](C)Oc3ccc(NS(=O)(=O)c4ccc(OC)cc4)cc3C(=O)N([C@H](C)CO)C[C@H]2C)cc1`, for which the cytotoxicity call is “inactive”.

For `NC(CC(=O)N1CCn2c(nnc2C(F)(F)F)C1)Cc1cc(F)c(F)cc1F.O.O=P(O)(O)O` (centres undefined), the cytotoxicity call is “inactive”.

Turning to `O=C(CN1CCOCC1)N[C@@H]1CC[C@H](CCn2cc(C3CC3)nn2)O[C@H]1CO`, the cytotoxicity call was “inactive”.

`COc1ccc2c(c1)C(=O)C(=O)N2`: the cytotoxicity call was “inactive”.

For the compound `C[C@H](CO)N1C[C@H](C)[C@@H](CN(C)S(=O)(=O)c2ccccc2)Oc2ncc(C#Cc3ccccc3F)cc2C1=O`, the cytotoxicity call was “inactive”.

On to `C[C@H](CO)N1C[C@H](C)[C@@H](CN(C)C(=O)Nc2cccc3ccccc23)Oc2c(NC(=O)c3nc4ccccc4s3)cccc2C1=O`, for which the cytotoxicity call is “active”.

With `COc1ccc2c3c([nH]c2c1)[C@@H](CO)N(Cc1ccc(cc1)Cl)C[C@]13CCN(CCc2ccccc2)CC1`, the cytotoxicity call is “active”.

Consider `C[C@@H]1CCCCO[C@@H](CN(C)C(=O)NC2CCCCC2)[C@H](C)CN([C@@H](C)CO)C(=O)c2cc(NC(=O)Nc3ccccc3)ccc2O1`, for which the cytotoxicity call was “inactive”.

With `C[C@H]1CN([C@@H](C)CO)C(=O)c2cccc(NC(=O)c3ccncc3)c2O[C@H]1CN(C)C(=O)Nc1ccc2c(c1)OCO2`, the cytotoxicity call is “inactive”.

Turning to `C[C@H](CO)N1C[C@H](C)[C@H](CN(C)CC2CCCCC2)Oc2ccc(NC(=O)Nc3cccc4ccccc34)cc2CC1=O`, the cytotoxicity call is “inactive”.

Regarding `Cc1noc(C)c1NC(=O)N(C)C[C@H]1Oc2ccc(NC(=O)CCCN(C)C)cc2C(=O)N([C@@H](C)CO)C[C@@H]1C`, the cytotoxicity call is “inactive”.

Consider `O=C(O)CCCN1C(=O)c2cccc3cccc(c23)C1=O`, for which the cytotoxicity call is “inactive”.

With `CNC(=O)c1ccccc1N`, the cytotoxicity call is “inactive”.

On to `C[C@@H]1CCCCO[C@H](CN(C)C(=O)CCC(F)(F)F)[C@H](C)CN([C@@H](C)CO)C(=O)c2cc(NS(=O)(=O)c3ccc(Cl)cc3)ccc2O1`, for which the cytotoxicity call is “inactive”.

As for `COc1ccc(NC(=O)Nc2ccc3c(c2)C(=O)N([C@H](C)CO)C[C@@H](C)[C@@H](CN(C)Cc2ccc4c(c2)OCO4)OCCCC[C@@H](C)O3)cc1`, the cytotoxicity call was “inactive”.

Consider `CN1C(=O)c2cc(NC(=O)c3ccc(F)c(F)c3)ccc2OC[C@@H]2O[C@H](CC(=O)N3CCOCC3)CC[C@@H]21`, for which the cytotoxicity call is “inactive”.

In the case of `C[C@@H]1CCCCO[C@H](CN(C)Cc2ccc(Cl)c(Cl)c2)[C@@H](C)CN([C@@H](C)CO)C(=O)c2cc(NC(=O)Nc3ccc4c(c3)OCO4)ccc2O1`, the cytotoxicity call was “inactive”.

In the case of `COCCOC(=O)N1C(=O)[C@@]2(c3cc(C#CC4=CCCCC4)ccc31)[C@H](c1ccccc1OCCO)N1[C@H](c3ccccc3)[C@H](c3ccccc3)OC(=O)[C@H]1[C@@H]2C(=O)N1CCc2cc(OC)c(OC)cc2C1`, the cytotoxicity call was “inactive”.

On to `C[C@@H]1CN([C@@H](C)CO)C(=O)c2cc(NC(=O)Nc3ccc(F)cc3)ccc2O[C@@H]1CN(C)Cc1ccc(-c2ccccc2)cc1`, for which the cytotoxicity call is “active”.
